# From PubChem BioAssay AID651768 (National Center for Advancing Translational Sciences (NCATS), 2012)
# Out of some 360,000 compounds screened, about 1,700 (0.47%) were called active. Entries that show only a call come without a potency. Another 2% or so got no clear call; they are omitted. Calls come from the whole dose curve; as a rule, active = well fitted inhibition curve with a large enough effect; inconclusive = small, poorly fitted or top-dose-only effect; inactive = no such curve, though single readings can be large or run the other way. The full list was thinned out, with actives kept by preference.
# Target: Bifunctional 3'-5' exonuclease/ATP-dependent helicase WRN (Homo sapiens) (UniProt Q14191)
# Sequence (Q14191 whole entry, looked up): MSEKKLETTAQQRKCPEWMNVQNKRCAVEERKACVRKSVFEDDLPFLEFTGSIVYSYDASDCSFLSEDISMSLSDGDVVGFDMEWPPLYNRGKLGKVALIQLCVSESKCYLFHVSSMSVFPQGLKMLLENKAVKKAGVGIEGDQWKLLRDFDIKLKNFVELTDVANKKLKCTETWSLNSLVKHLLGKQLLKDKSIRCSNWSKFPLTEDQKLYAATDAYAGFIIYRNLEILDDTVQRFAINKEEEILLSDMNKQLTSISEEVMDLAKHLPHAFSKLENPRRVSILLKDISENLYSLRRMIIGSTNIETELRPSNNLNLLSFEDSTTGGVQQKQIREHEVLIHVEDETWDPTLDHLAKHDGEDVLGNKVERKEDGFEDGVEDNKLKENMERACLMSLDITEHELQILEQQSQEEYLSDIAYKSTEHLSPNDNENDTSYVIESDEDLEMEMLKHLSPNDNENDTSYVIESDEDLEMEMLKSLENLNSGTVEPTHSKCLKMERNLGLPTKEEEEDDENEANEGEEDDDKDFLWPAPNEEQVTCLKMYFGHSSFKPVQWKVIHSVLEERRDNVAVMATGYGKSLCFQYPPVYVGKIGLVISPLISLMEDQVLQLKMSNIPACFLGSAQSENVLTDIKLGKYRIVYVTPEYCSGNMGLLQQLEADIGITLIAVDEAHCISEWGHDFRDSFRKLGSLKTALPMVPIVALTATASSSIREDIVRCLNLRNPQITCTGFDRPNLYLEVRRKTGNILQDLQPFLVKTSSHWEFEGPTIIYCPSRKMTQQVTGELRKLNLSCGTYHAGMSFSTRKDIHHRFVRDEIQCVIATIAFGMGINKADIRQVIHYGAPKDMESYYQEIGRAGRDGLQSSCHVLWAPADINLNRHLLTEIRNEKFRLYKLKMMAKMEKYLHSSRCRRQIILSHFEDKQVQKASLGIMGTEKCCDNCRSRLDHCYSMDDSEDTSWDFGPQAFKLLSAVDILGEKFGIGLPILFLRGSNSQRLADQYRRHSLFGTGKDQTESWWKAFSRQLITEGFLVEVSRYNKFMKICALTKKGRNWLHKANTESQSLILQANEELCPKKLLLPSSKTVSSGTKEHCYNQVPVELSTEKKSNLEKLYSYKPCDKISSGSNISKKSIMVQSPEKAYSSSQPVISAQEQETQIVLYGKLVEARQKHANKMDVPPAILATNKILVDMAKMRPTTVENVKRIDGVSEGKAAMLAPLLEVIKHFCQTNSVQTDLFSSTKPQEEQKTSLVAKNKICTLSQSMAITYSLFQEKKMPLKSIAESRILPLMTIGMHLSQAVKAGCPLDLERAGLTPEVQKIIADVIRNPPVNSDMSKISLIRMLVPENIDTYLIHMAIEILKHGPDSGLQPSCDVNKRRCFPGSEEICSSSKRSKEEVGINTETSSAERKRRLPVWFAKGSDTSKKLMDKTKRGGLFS
# Assay: qHTS for Inhibitors of WRN Helicase; note: nearly all actives have a fitted effect of over 55% in size
# Conditions: WRN helicase unwinding, fluorescent forked duplex, kinetic; series mostly up to 114 µM
# In short: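 Fluorescence dequenching readout, ex 525 nm/em 598 nm, kinetic mode: forked duplex DNA (100 nM final) with adjacent fluorophore and quencher unwound by WRN (20 nM final) with 2 mM ATP. Compound preincubation 15 min, room temperature.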
# Potency is the fitted concentration of half-maximal effect.
row,SMILES,Potency
1,FC(F)(F)c1cccc(-c2nc3ccccc3n2C(c2ccccc2)c2nc3ccccc3[nH]2)c1 (centres undefined),inactive
2,Cc1nnsc1S(=O)(=O)Cc1ccccc1Cl,inactive
3,COc1ccc2c(c1)C(=C(C#N)C#N)C(=O)N2CCc1ccccc1,50.1 µM (active)
4,Cc1cccc(C(=O)NNC(=O)CSc2nnc(C(C)C)n2C)c1,inactive
5,Cc1ccccc1NC(=O)CN1C(=O)N/C(=C\c2cccn2-c2cccc(C(=O)O)c2)C1=O,10.6 µM (active)
6,COc1ccc2ccn(C)c2c1,inactive
7,O=C(NCCCn1ccnc1)C(=O)c1cn(CC(=O)N2CCCCCC2)c2ccccc12,inactive
8,Cc1cc(=O)oc2cc(OC(C)C(=O)NCCc3ccc(S(N)(=O)=O)cc3)ccc12 (centres undefined),inactive
9,CC(C)C[C@H]1CNC(=S)N1C[C@H]1CCCN1C[C@H](Cc1ccc(O)cc1)N1C[C@H](Cc2ccc(O)cc2)N(CC2CCCCC2)C1=S,inactive
10,C#CCOCCOCCOCCNc1nc(N2CCN(C(=O)[C@H](CCCCN)n3cc([C@@H](N)C(C)CC)nn3)CC2)nc(N2CCN(C(=O)[C@H](Cc3ccc(O)cc3)n3cc([C@@H](N)C(C)CC)nn3)CC2)n1 (some centres undefined),inactive
11,CC(O)CN(Cc1ccc(Cl)cc1)CC(C)O (centres undefined),inactive
12,Cc1cc(C(=O)OC(C)C(=O)Nc2cccc(S(=O)(=O)N3CCOCC3)c2)c(C)o1 (centres undefined),inactive
13,O=C(NC1=CC(=O)c2ccccc2C1=O)c1ccccc1,inactive
14,S=c1[nH]nc(-c2ccco2)n1/N=C/c1ccc(Br)s1,inactive
15,Nc1ccc2nc3c(=O)[nH]c(=S)[nH]c3nc2c1,7.08 µM (active)
16,COC(=O)C1=CN(c2c(C)cc(C)cc2C)C(N)=C(C#N)C1c1cccc(F)c1 (centres undefined),inactive
17,COc1ccc(NC(=O)C(c2ccncc2)n2c(=O)c(-c3cc4ccccc4[nH]3)nc3ccccc32)cc1 (centres undefined),inactive
18,CCN(CC)S(=O)(=O)c1cccc(-c2n[nH]c(=S)n2/N=C/c2ccc(C(=O)OC)cc2)c1,inactive
19,COc1cccc(/C=N/NC(=O)c2[nH]nc3c2CCc2ccccc2-3)c1O,25.1 µM (active)
20,CN(C)c1ccc(C(CNC(=O)c2ccc(F)cc2)c2c[nH]c3ccccc23)cc1 (centres undefined),inactive
21,COC1=CCC2([N+](=O)[O-])CN(CC(=O)O)CC1([N+](=O)[O-])C2 (centres undefined),inactive
22,O=C1C2C3C=CC(C4CC34)C2C(=O)N1/N=C/c1ccc(-c2ccccc2[N+](=O)[O-])o1 (centres undefined),inactive
23,O=C(N/N=C/c1sc(N2CCCCC2)nc1-c1cccs1)c1cccnc1,inactive
24,O=c1[nH]oc(O)c1-c1ncc(C(F)(F)F)cc1Cl,inactive
25,COc1cc(/C=C/C(=O)OCC(=O)NC(=O)NCc2ccccc2)ccc1OCC#N,inactive

row,SMILES,Potency
1,CC(=O)N(C1=C(Cl)C(=O)c2ccccc2C1=O)c1ccc(C(=O)O)cc1,35.5 µM (active)
2,COc1cccc(/C=N/Nc2ccc(S(=O)(=O)Nc3ccccc3C(=O)O)cc2[N+](=O)[O-])c1O,39.8 µM (active)
3,COc1ccccc1C(CNC(=O)c1cccc(NS(=O)(=O)c2ccc(Br)cc2)c1)N(C)C (centres undefined),inactive
4,COc1c(Br)cc2c(C)c(C(=O)N3CCOCC3)oc2c1Br,inactive
5,N#Cc1c(-c2cccs2)nc(SCC(=O)c2ccc(Br)cc2)[nH]c1=O,50.1 µM (active)
6,COC(=O)[C@]1(Cc2ccccc2)N[C@H](CN(C)S(=O)(=O)c2ccc(OC(F)(F)F)cc2)[C@@H]2C(=O)N(C)C(=O)[C@@H]21,inactive
7,COc1ccc2[nH]c3c(C)c4cc[n+](C)cc4c(C)c3c2c1,22.4 µM (active)
8,CCOP1(=O)C=C(C(C)(C)C)OC1c1ccc(F)cc1 (centres undefined),inactive
9,O=C(N/N=C/c1ccco1)c1ccc(NC(=O)C2CC2)cc1,inactive
10,CCN(C(=O)COC(=O)/C=C/c1nc2ccccc2s1)C1CCS(=O)(=O)C1 (centres undefined),inactive
11,O=C(/C=C/c1cccs1)NCc1cccnc1,inactive
12,CCOC(=O)N1CCC(NC(=O)CN2C(=O)COc3ccc(C(C)(C)C)cc32)CC1,inactive
13,Cc1cccc(N2CC(C)Cn3c2nc2c3c(=O)n(CC(=O)OCc3ccccc3)c(=O)n2C)c1 (centres undefined),inactive
14,Cc1ccc(S(=O)(=O)NCCC(=O)NNC(=O)C2COc3ccccc3O2)cc1 (centres undefined),inactive
15,Cc1ccccc1NC(=O)Cn1c(=O)n(CC2CCCO2)c(=O)c2ccccc21 (centres undefined),inactive
16,N#Cc1c(N2CCCCC2)nc(N)c2c(N)nc(SCC(=O)O)cc12,50.1 µM (active)
17,C#CCOCCOCCOCCNc1nc(N2CCOCC2)nc(N2CCN(C(=O)[C@H](Cc3ccc(O)cc3)n3cc(CCO)nn3)CC2)n1,inactive
18,COCCNC(=O)CSc1nc(N)c(NC(=O)c2ccco2)c(=O)[nH]1,inactive
19,CC(C)CCN1C(=O)c2ccc(C(=O)Nc3cccc(S(N)(=O)=O)c3)cc2C1=O,inactive
20,C[C@H]1CN([C@@H](C)CO)C(=O)CCCn2nncc2CO[C@@H]1CN(C)S(=O)(=O)c1cccc(C#N)c1,inactive
21,Cc1ccc(/C=C(\C#N)C(=O)Nc2cccc3ncccc23)o1,20 µM (active)
22,CCCCSc1nnc2c(n1)OC=Nc1ccccc1-2,inactive
23,COc1ccc(S(=O)(=O)N2CCN(CC(=O)N3c4ccccc4CC3C)CC2)cc1OC (centres undefined),inactive
24,O=C(CCN1CCc2ccccc2C(O)(c2ccccc2)C1)c1ccc2c(c1)OCCO2 (centres undefined),31.6 µM (active)
